Legend:
Test in all cases: DAPPL (digital affinity profiling via proximity ligation, sequencing); 10 mM Tris-HCl pH 7.5, 50 mM NaCl, 1 mM DTT, 4% glycerol, room temperature, 30 min; GST-TFs on glutathione beads, 16-mer random dsDNA library, 0.1% formaldehyde crosslink after washing; high values mean tight binding
FLI1 = biological target: T1, FLI1 (Homo sapiens, UniProt Q01543 1-452); conditions: protein: recombinant; tags: N-terminal GST; dsDNA, one strand shown
T1 sequence: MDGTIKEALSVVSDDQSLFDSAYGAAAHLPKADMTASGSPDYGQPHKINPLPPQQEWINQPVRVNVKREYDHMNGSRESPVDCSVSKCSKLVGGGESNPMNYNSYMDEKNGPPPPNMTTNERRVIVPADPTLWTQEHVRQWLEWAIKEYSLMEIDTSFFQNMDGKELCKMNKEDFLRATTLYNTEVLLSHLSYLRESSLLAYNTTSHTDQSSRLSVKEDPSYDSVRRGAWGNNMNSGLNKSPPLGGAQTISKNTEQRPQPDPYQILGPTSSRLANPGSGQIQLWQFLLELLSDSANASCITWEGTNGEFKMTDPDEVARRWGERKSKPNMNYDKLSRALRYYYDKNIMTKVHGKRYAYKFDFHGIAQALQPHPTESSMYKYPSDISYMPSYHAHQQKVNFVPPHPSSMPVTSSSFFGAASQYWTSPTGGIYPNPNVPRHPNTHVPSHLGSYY
How it was run: (§1)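 Human transcription factors carrying a GST fusion were produced in yeast, bound to glutathione beads, tagged with DNA barcodes and pooled together with a tag-only sample. Each pool was held with 200 nmole of a random double-stranded 16-mer DNA library in Tris/NaCl/DTT/glycerol buffer for 30 min at room temperature, then washed, crosslinked in 0.1% formaldehyde, proximity-ligated with BsaI/T4 ligase (1 h, 37 °C), PCR-amplified and sequenced on an Illumina NextSeq500. Binding signal is the read frequency of each hexamer for a given factor divided by its frequency in the tag-only sample.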

ELK1 = biological target: T2, ELK1 (Homo sapiens, UniProt P19419 1-428); conditions: protein: recombinant; tags: N-terminal GST; dsDNA, one strand shown
T2 sequence: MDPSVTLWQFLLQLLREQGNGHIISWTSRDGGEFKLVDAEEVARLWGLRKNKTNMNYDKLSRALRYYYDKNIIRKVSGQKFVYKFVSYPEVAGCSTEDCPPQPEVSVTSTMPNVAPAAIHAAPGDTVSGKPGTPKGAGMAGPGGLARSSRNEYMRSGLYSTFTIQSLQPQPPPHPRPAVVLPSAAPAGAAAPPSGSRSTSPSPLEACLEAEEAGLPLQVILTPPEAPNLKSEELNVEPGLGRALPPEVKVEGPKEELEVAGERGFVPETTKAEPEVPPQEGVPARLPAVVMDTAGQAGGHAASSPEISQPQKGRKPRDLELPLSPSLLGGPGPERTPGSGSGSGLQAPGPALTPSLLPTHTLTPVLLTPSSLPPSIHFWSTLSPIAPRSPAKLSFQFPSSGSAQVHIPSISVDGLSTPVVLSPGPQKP
How it was run: as §1

GABPA = biological target: T3, GABPA (Homo sapiens, UniProt Q06546 1-454); conditions: protein: recombinant; tags: N-terminal GST; dsDNA, one strand shown
T3 sequence: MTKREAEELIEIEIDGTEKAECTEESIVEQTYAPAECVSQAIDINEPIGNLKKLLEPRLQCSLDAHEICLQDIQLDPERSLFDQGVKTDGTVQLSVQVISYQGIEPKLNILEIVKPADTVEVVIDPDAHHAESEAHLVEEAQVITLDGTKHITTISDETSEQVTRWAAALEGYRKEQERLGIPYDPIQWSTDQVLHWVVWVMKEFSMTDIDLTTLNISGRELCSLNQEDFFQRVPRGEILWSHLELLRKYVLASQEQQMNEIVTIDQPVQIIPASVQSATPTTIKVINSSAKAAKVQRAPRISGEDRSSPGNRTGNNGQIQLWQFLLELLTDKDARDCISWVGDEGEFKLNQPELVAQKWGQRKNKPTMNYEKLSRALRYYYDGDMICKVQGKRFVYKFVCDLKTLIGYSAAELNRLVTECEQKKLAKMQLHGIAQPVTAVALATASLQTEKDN
How it was run: as §1

ERG = biological target: T4, ERG (Homo sapiens, UniProt P11308 1-479); conditions: protein: recombinant; tags: N-terminal GST; dsDNA, one strand shown
T4 sequence: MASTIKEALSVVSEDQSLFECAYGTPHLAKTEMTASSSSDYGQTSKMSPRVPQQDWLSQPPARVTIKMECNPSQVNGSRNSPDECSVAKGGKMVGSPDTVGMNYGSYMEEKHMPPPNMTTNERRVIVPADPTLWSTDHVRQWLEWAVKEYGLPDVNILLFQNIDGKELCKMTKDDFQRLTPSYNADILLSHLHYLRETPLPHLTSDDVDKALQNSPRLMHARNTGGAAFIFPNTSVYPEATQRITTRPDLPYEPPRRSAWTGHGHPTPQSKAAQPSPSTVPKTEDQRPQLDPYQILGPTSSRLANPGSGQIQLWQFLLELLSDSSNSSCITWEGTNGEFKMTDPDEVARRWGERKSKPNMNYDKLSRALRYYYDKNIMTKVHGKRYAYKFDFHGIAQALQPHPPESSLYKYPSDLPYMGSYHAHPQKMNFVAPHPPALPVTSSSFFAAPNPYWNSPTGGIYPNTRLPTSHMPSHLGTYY
How it was run: as §1

ELF1 = ELF1 (Homo sapiens, UniProt P32519 1-619); conditions: protein: recombinant; tags: N-terminal GST; dsDNA, one strand shown
How it was run: as §1

EHF = biological target: T5, EHF (Homo sapiens, UniProt Q9NZC4 1-300); conditions: protein: recombinant; tags: N-terminal GST; dsDNA, one strand shown
T5 sequence: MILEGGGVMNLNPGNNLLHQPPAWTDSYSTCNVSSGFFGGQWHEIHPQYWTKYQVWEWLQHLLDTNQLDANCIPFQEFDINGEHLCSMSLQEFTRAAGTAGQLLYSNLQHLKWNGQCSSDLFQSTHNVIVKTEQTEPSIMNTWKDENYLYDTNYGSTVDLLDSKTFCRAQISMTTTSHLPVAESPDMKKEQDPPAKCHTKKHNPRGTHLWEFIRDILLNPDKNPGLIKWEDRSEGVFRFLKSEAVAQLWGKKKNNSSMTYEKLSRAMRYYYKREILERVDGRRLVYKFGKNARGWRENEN
How it was run: as §1

SPI1 = SPI1 (Homo sapiens, UniProt P17947 1-270); conditions: protein: recombinant; tags: N-terminal GST; dsDNA, one strand shown
How it was run: as §1

SPIB = SPIB (Homo sapiens, UniProt Q01892 1-262); conditions: protein: recombinant; tags: N-terminal GST; dsDNA, one strand shown
How it was run: as §1

ELK3 = biological target: T6, ELK3 (Homo sapiens, UniProt P41970 1-407); conditions: protein: recombinant; tags: N-terminal GST; dsDNA, one strand shown
T6 sequence: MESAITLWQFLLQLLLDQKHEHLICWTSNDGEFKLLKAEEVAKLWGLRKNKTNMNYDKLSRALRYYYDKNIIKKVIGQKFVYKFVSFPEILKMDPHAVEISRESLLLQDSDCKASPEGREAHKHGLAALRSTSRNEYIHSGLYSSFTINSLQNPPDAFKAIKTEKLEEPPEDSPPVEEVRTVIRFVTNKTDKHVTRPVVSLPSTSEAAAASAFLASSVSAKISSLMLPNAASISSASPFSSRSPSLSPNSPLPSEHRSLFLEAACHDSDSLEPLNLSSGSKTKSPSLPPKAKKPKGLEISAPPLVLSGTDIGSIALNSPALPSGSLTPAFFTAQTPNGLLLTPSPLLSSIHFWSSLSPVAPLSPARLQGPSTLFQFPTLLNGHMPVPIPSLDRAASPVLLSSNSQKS
How it was run: as §1

FEV = biological target: T7, FEV (Homo sapiens, UniProt Q99581 1-238); conditions: protein: recombinant; tags: N-terminal GST; dsDNA, one strand shown
T7 sequence: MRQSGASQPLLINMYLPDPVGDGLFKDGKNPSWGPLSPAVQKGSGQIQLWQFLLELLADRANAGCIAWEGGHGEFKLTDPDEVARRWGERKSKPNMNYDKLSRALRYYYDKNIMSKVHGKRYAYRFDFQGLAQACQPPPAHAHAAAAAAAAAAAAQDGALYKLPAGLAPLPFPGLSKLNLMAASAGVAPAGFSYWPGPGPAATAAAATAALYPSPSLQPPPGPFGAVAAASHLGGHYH
How it was run: as §1

ETV5 = ETV5 (Homo sapiens, UniProt P41161 1-510); conditions: protein: recombinant; tags: N-terminal GST; dsDNA, one strand shown
How it was run: as §1

HSF1 = HSF1 (Homo sapiens, UniProt Q00613 1-529); conditions: protein: recombinant; tags: N-terminal GST; chain copies: 3; dsDNA, one strand shown
How it was run: as §1

SPIC = biological target: T8, SPIC (Homo sapiens, UniProt Q8N5J4 1-248); conditions: protein: recombinant; tags: N-terminal GST; dsDNA, one strand shown
T8 sequence: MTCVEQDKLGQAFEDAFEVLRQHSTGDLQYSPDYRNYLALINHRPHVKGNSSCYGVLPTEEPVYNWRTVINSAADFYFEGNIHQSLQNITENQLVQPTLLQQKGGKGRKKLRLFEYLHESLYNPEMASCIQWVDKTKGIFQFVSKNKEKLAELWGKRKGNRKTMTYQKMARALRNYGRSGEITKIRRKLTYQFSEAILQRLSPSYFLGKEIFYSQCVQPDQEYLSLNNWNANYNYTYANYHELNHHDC
How it was run: as §1

ELF4 = ELF4 (Homo sapiens, UniProt Q99607 1-663); conditions: protein: recombinant; tags: N-terminal GST; dsDNA, one strand shown
How it was run: as §1

ELK4 = biological target: T9, ELK4 (Homo sapiens, UniProt P28324-2 1-405); conditions: protein: recombinant; tags: N-terminal GST; dsDNA, one strand shown
T9 sequence: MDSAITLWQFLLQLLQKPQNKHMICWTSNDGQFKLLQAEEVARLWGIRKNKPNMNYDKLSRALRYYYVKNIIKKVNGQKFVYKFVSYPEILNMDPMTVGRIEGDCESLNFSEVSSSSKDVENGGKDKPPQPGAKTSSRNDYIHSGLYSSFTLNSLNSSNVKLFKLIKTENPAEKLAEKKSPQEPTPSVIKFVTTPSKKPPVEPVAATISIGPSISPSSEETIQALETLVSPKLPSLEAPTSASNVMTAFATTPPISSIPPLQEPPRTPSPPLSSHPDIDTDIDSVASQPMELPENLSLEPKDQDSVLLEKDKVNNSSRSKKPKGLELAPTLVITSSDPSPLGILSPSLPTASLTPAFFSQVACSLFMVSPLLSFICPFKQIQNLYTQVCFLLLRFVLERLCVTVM
How it was run: as §1

ETV2 = biological target: T10, ETV2 (Homo sapiens, UniProt O00321 1-342); conditions: protein: recombinant; tags: N-terminal GST; dsDNA, one strand shown
T10 sequence: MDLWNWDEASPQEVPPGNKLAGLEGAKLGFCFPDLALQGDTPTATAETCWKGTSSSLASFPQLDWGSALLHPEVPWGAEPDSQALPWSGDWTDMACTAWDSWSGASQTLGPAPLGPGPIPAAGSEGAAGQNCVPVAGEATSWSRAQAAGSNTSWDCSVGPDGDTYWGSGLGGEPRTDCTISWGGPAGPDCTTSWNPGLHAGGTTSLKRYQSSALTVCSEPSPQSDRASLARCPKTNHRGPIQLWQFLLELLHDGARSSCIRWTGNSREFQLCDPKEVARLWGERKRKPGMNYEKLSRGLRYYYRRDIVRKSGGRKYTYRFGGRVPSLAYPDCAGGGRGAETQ
How it was run: as §1

ELF3 = biological target: T11, ELF3 (Homo sapiens, UniProt P78545 1-371); conditions: protein: recombinant; tags: N-terminal GST; dsDNA, one strand shown
T11 sequence: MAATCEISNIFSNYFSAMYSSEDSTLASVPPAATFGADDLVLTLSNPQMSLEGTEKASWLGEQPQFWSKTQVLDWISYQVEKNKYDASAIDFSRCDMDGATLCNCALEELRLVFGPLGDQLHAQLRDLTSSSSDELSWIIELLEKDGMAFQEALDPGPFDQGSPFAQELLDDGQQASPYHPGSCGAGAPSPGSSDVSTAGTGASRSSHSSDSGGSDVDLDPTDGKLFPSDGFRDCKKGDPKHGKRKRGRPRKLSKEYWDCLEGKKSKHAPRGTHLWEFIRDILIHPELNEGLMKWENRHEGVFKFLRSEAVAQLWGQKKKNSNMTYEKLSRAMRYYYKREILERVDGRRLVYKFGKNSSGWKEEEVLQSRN
How it was run: as §1

CRX = CRX (Homo sapiens, UniProt O43186 1-299); conditions: protein: recombinant; tags: N-terminal GST; dsDNA, one strand shown
How it was run: as §1

ETV1 = ETV1 (Homo sapiens, UniProt P50549 1-477); conditions: protein: recombinant; tags: N-terminal GST; dsDNA, one strand shown
How it was run: as §1

Chain of ELF1 (P32519 whole entry): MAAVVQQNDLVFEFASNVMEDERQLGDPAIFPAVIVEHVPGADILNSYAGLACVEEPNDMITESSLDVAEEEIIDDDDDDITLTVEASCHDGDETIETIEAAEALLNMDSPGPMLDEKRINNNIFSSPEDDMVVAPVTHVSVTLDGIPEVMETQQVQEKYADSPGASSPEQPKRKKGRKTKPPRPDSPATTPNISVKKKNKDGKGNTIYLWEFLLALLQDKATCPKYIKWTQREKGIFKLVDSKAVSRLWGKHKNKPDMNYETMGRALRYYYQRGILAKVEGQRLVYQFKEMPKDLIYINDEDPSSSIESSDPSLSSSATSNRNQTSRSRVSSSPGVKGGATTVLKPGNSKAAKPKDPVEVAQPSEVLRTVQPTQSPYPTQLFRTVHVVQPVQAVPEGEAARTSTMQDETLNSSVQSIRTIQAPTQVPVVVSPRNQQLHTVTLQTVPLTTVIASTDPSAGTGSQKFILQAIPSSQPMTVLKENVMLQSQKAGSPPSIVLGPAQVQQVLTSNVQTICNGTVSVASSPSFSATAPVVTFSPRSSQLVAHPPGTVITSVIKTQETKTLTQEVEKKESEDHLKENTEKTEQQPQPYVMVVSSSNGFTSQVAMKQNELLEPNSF
Chain of SPIB (Q01892 whole entry): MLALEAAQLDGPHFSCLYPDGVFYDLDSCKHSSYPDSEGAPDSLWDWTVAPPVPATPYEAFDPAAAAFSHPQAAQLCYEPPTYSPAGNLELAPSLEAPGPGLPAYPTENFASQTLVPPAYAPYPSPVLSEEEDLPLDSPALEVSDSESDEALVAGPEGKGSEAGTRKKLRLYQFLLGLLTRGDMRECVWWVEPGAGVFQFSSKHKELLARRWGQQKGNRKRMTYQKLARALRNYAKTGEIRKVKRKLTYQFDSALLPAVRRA
Chain of CRX (O43186 whole entry): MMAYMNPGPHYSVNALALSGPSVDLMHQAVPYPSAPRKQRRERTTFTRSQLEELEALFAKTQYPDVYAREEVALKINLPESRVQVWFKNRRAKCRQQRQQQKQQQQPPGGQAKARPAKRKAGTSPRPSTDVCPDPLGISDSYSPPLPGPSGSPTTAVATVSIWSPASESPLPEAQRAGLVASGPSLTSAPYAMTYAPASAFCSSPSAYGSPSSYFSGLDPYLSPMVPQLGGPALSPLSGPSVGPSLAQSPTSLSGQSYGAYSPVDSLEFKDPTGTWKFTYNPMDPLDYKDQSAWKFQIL
Chain of HSF1 (Q00613 whole entry): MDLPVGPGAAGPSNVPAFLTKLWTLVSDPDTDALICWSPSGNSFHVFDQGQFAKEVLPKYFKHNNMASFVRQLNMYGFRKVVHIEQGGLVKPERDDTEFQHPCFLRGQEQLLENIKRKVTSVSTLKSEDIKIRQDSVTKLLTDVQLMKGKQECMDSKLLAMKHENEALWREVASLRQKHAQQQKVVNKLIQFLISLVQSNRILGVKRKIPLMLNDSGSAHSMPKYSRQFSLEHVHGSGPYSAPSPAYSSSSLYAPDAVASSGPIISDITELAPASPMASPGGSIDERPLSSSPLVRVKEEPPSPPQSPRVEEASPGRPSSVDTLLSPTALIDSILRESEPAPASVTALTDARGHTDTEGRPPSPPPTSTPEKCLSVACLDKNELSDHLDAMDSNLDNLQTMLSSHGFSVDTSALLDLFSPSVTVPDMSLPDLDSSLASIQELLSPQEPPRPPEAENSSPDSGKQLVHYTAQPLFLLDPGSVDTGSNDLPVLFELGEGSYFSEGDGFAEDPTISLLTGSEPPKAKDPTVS
Chain of ELF4 (Q99607 whole entry): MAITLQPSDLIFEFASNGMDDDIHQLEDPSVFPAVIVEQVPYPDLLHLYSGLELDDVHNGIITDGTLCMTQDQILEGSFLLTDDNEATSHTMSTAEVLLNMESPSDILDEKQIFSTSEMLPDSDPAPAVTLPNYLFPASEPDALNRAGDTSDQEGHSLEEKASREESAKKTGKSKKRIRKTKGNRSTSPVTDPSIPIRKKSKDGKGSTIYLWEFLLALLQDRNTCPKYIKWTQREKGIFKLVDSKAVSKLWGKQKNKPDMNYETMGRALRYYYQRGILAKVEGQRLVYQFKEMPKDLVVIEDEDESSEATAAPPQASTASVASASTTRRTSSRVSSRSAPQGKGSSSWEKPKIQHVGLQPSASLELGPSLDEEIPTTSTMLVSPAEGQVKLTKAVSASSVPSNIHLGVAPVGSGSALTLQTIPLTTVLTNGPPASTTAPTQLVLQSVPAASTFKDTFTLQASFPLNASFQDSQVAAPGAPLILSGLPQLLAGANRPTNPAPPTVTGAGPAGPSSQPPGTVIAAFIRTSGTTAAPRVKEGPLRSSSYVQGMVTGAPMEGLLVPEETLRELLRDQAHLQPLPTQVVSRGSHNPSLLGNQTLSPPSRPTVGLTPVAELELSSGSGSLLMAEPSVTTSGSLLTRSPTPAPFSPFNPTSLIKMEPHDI
Chain of ETV1 (P50549 whole entry): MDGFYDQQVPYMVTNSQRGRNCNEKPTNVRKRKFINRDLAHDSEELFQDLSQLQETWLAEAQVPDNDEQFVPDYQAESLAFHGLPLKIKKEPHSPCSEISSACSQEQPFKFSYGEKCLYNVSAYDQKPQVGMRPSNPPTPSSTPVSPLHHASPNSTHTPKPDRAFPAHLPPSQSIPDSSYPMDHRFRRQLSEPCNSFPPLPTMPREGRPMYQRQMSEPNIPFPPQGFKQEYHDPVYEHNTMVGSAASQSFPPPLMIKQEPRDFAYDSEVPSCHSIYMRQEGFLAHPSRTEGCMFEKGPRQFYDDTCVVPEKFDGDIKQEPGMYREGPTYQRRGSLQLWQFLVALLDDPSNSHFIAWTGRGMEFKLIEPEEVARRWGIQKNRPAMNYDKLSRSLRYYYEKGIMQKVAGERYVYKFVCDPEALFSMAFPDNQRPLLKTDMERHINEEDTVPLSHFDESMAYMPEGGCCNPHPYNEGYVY
Chain of ETV5 (P41161 whole entry): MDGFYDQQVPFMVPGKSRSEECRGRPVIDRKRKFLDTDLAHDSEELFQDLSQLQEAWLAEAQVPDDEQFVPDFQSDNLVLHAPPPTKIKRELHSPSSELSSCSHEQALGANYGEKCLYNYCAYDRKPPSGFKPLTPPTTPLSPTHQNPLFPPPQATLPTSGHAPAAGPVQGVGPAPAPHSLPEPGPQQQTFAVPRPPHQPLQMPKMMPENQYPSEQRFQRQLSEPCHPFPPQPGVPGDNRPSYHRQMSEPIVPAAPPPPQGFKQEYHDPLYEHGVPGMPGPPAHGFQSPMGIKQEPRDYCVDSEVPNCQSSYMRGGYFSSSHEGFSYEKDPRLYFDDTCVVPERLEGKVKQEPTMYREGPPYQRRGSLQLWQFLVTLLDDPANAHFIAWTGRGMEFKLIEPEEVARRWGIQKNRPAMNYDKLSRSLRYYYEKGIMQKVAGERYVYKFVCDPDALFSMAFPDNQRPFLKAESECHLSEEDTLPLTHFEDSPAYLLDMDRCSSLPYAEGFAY

GTATTT
binding signal (FLI1): 1.47 fold enrichment (6-mer frequency, TF over GST control)
binding signal (ELK1): 1.61 fold enrichment (6-mer frequency, TF over GST control)
binding signal (GABPA): 1.48 fold enrichment (6-mer frequency, TF over GST control)
binding signal (ERG): 1.67 fold enrichment (6-mer frequency, TF over GST control)
binding signal (ELF1): 1.53 fold enrichment (6-mer frequency, TF over GST control)
binding signal (EHF): 1.6 fold enrichment (6-mer frequency, TF over GST control)
binding signal (SPI1): 1.55 fold enrichment (6-mer frequency, TF over GST control)
binding signal (SPIB): 1.61 fold enrichment (6-mer frequency, TF over GST control)
binding signal (ELK3): 1.75 fold enrichment (6-mer frequency, TF over GST control)
binding signal (FEV): 1.6 fold enrichment (6-mer frequency, TF over GST control)
binding signal (ETV5): 1.59 fold enrichment (6-mer frequency, TF over GST control)
binding signal (HSF1): 1.5 fold enrichment (6-mer frequency, TF over GST control)
binding signal (SPIC): 1.66 fold enrichment (6-mer frequency, TF over GST control)
binding signal (ELF4): 1.59 fold enrichment (6-mer frequency, TF over GST control)
binding signal (ELK4): 1.52 fold enrichment (6-mer frequency, TF over GST control)
binding signal (ETV2): 1.69 fold enrichment (6-mer frequency, TF over GST control)
binding signal (ELF3): 1.39 fold enrichment (6-mer frequency, TF over GST control)
binding signal (CRX): 1.73 fold enrichment (6-mer frequency, TF over GST control)
binding signal (ETV1): 1.64 fold enrichment (6-mer frequency, TF over GST control)
